miR122 inh: blocks miR-122 activity in Huh7 sensor cells; Huh7 miR-122 Renilla luciferase sensor, 48 h; neutral wells = 0, positive control = 100; activation (reporter increase), % at 12.5 µM; hit rate 0.3% among 340,000; AID 602342;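 active means mean replicate activation score at least 90 and every replicate individually at or above 90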;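 further: higher luciferase means less miR-122 activity so hits act as miR-122 inhibitors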
DENV2 CPE rescue: protects cells from dengue virus 2 cytopathic effect. DENV2-infected cells, cytopathic effect rescue, plate reader. hit rate 1.7% among 350,000. CPE inhibition, % at 9.99 µM. AID 651640; in the data active means CPE inhibition above about 20%, passing the limit was not always enough; tested in BHK-21 cells;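 further: 0% = median of neutral control wells and 100% = median of positive control wells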
PGC1a acetyl inh: modulators of PGC1a acetylation; U2OS PGC1a acetylation, AlphaScreen anti-acetyl-lysine; with virally co-expressed GCN5 acetyltransferase; inhibition, % at 15.6 µM; hit rate 0.17% among 350,000; AID 651687;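 active means every replicate shows inhibition of at least 40%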;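 further: 0% = neutral control wells and 100% = positive control wells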
Statin myotox sup: suppression of simvastatin myotoxicity | C2C12 myotubes + simvastatin, ATP luminescence, 48 h; scaled: DMSO 0, geranylgeraniol control 100 | rescue of ATP level, % at 7.49 µM | hit rate 0.78% among 330,000 | AID 602340;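 active means mean ATP rescue above about 67%, or every replicate alone reaching that limit, limit read from the data, passing the limit was not always enough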;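 further: myotubes were challenged with 10 µM simvastatin during compound exposure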
PvdQ inh: blocks Pseudomonas aeruginosa PvdQ acylase activity; purified PvdQ acylase, fluorescence plate reader; AID 488965; inhibition, % at 10 µM; hit rate 0.063% among 340,000; in the data active means inhibition above about 30%, passing the limit was not always enough;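 further: 0% = vehicle neutral wells and 100% = reference inhibitor wells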
* marks the source's active call; other numbers are inactive results; x = no result shown; ! = not confirmed by another sample; [ ] = dose if it differs, or a comment. Sampled rows, rich in hits. Any-hit rate of the full collection: about 2.2%.

SMILES	miR122 inh	DENV2 CPE rescue	PGC1a acetyl inh	Statin myotox sup	PvdQ inh
CCOc1ccc(NC(=O)c2nn(C)c(C(=O)Nc3ccc(OCC)cc3)c2[N+](=O)[O-])cc1	-3	34*	-12	-2	-7
Cc1ccc(SC(c2ccccc2)C(Cn2cncn2)C(=O)c2ccccc2)cc1 (centres undefined)	-1	x	-5	13	-10
CCCCN(CC)S(=O)(=O)N1CCC(C(=O)NCCCN2CCOCC2)CC1	x	1	x	x	-13
N#Cc1cnn(Cc2ccccc2)c1N	1	x	3	112*	-6
C[C@@H]1CN([C@@H](C)CO)C(=O)c2cc(NC(=O)Nc3ccc(C(F)(F)F)cc3)ccc2O[C@@H]1CN(C)C(=O)Nc1ccc(F)cc1	-2[16.7 µM]	2	-5	-18	x
Cc1cccc(NC(=O)c2cccc(NS(=O)(=O)c3ccc(Cl)cc3)c2)c1	3	x	3	105*	-1
CCC(=O)Nc1ccc2c(c1)C(=O)N(C)[C@H]1CC[C@H](CC(=O)N3CCc4ccccc4C3)O[C@H]1CO2	24[16.7 µM]	5	-3	3	x
COc1cccc(C(=O)Nc2ccc3c(c2)C(=O)N(C)[C@H]2CC[C@H](CC(=O)N[C@H](C)c4ccccc4)O[C@H]2CO3)c1	-4[16.7 µM]	-7	-8	53	x
CN1CCN(C(=O)c2cc3c(c(-c4cccc(-c5ccccc5F)c4)n2)[C@H](CCO)N([S@@](=O)C(C)(C)C)C3)CC1	x	2	-14	4	x
O=C(NCCO)c1ccc2c3n(nc2c1)-c1ccccc1CO3	-1	69*	6	-6	13
CCOC(=O)CSc1nc2ccccc2c(=O)n1CC1CCC(C(=O)NCc2ccco2)CC1 (centres undefined)	138*	x	-4	0	-13
COc1ccccc1C#Cc1ccc([C@@H]2[C@H](C#N)N(C(=O)C3CCC3)[C@H]2CO)cc1	x	-9	-4	-4	x
COc1ccc(NC(=O)N(C)C[C@H]2Oc3c(NC(=O)CCCCCC(=O)Nc4ccccc4N)cccc3C(=O)N([C@@H](C)CO)C[C@@H]2C)cc1	x	30*	1	x	x
O=c1[nH]c2nc(Cl)nc(Cl)c2[nH]1	-1	1	74*	-1	-12
CC=Cc1ccc2n(c1=O)C[C@H]1[C@H](CO)[C@@H](C(=O)NCC(F)(F)F)N(CCc3ccccc3)[C@@H]21 (mixture of isomers)	0[16.7 µM]	15	2	-8	x
OCC#CCSc1nnc(-c2cccc3ccccc23)o1	2	93*	7	12	6
O=C(NCc1ccccc1)C1CCN(S(=O)(=O)c2cccc3cccnc23)CC1	-5	1	1	10	10
CCS(=O)(=O)Nc1ccc2c(c1)C(=O)N(C)C[C@@H](OC)[C@@H](C)CN(C(=O)CN(C)C)[C@@H](C)CO2	0[16.7 µM]	3	2	-11	x
O=C(O)c1ccc(CNCc2cccc(Cl)c2)cc1	x	0	4	x	-4
O=C(N/N=C/c1cccs1)C(O)c1ccccc1 (centres undefined)	197*	-1	-3	-2	-11
C[C@@H]1CN([C@H](C)CO)C(=O)c2cc(NS(=O)(=O)c3cn(C)cn3)ccc2O[C@H]1CN(C)CC1CC1	2[16.7 µM]	8	1	0	x
C[C@@H]1CCCCO[C@@H](CN(C)S(=O)(=O)c2ccc(Cl)cc2)[C@H](C)CN([C@@H](C)CO)C(=O)c2cc(NC(=O)Nc3ccc(C(F)(F)F)cc3)ccc2O1	-17[16.7 µM]	35*	10	x	x
Cc1ccc(S(=O)(=O)N(C)C[C@@H]2OCCCC[C@H](C)Oc3ccc(NC(=O)Nc4ccc5c(c4)OCO5)cc3C(=O)N([C@H](C)CO)C[C@H]2C)cc1	-8[16.7 µM]	1	-12	x	x
CCOc1ccc(Br)cc1S(=O)(=O)Nc1ccc(Cl)c(S(=O)(=O)N(CC)c2ccccc2)c1	281*	-5	x	x	-11
C/C=C/c1ccc(C2[C@@H]3CN(C(=O)Nc4ccc(C(F)(F)F)cc4)C[C@H]2N3)cc1 (some centres undefined)	x	41*!	1	x	x
SMILES	miR122 inh	DENV2 CPE rescue	PGC1a acetyl inh	Statin myotox sup	PvdQ inh
CCCCC(=O)NNC(=S)NC(=O)CCC	-5	x	5	112*	-5
Cc1ccc(C(=O)NCC(=O)OCC(=O)c2cc(C)n(Cc3ccco3)c2C)cc1	-18	-5	x	x	4
C[C@@H]1CN([C@H](C)CO)C(=O)c2ccccc2-c2ccccc2CO[C@@H]1CN(C)C(=O)[C@H]1CCCN1C	x	79*	7	-12	x
O=C(N[C@@H]1CC[C@H](CCNS(=O)(=O)c2ccc(F)cc2)O[C@@H]1CO)C1CCCC1	2[16.7 µM]	-6	1	0	x
CO[C@@H]1CN(C)C(=O)c2ccc(NC(C)=O)cc2OC[C@H](C)N(C(=O)C2CCCCC2)C[C@H]1C	-2[16.7 µM]	-2	x	-2	x
COc1ccc([C@@H]2CC=C(C(=O)O)[C@H](c3ccccc3F)N2S(=O)(=O)c2ccc(C)cc2)cc1OC	x	36*	x	5	-4
COc1ccc([Si](C)(C)[C@H]2[C@H](CCO)O[C@@]3(C(=O)N(Cc4ccccc4)c4ccc(N5CCOC5=O)cc43)[C@@H]2C)cc1	x	20*	14	x	x
CCN(CC)c1ccc(NC(=O)c2cnccn2)cc1S(=O)(=O)Nc1ccc(OC)cc1	123*	x	-13	x	-17
O=C(NCCN1CCOCC1)C(=O)NCC1OCCN1S(=O)(=O)c1ccc(Cl)cc1 (centres undefined)	0	79*	x	18	x
Cc1cc(OCC(=O)NNC(=O)c2cnccn2)cc(C)c1Cl	4	5	85*	-2	-19
COc1ccc(CN(C)C[C@H]2Oc3ccc(NS(=O)(=O)c4ccc(F)cc4)cc3CC(=O)N([C@@H](C)CO)C[C@@H]2C)cc1	-10[16.7 µM]	3	4	67*	x
COc1ccc(-c2cnc3c(NC(C)=O)cc(-c4ccccc4OC)cn23)cc1OC	2	30*	-17	-38	x
CC/C(O)=C(\C#N)c1nnc2n1CCCCC2	4	x	-77	87*	-20
CO[C@H](CN(C)C(=O)c1ccc2c(c1)OCO2)[C@H](C)CN([C@H](C)CO)S(=O)(=O)c1ccc(C)cc1	x	2	5	11	x
Clc1ccc(-c2nnc(C3CCCCC3)o2)cc1	-3	x	3	123*	-13
OC[C@H]1[C@@H](c2ccccc2)C2(CN(Cc3ccccc3)C2)N1Cc1ccncc1	x	-6	x	x	x
CCCN(C)C[C@@H]1OCCCC[C@H](C)Oc2ccc(NC(=O)Nc3ccc4c(c3)OCO4)cc2C(=O)N([C@H](C)CO)C[C@@H]1C	-7[16.7 µM]	x	5	-5	x
CCCCCC(=C/c1ccccc1)/C=N/Nc1ccc(S(=O)(=O)N2CCOCC2)cc1[N+](=O)[O-]	2	32*	-6	-16	-6
